Results published in the antibiotic and cytotoxicity screens of Wong et al. (2023).
Among all 39,000 compounds or so, about 3,300 (8.5%) were called active. The entries come from a sample that favours actives as a whole.

System: HepG2
Assay: cytotoxicity call (relative viability < 0.9)
Conditions: 10 µM

Question: `C[C@@H]1CN([C@@H](C)CO)C(=O)c2cc(NC(=O)Nc3cccc4ccccc34)ccc2O[C@H]1CN(C)Cc1ccncc1` was tested. Which cytotoxicity call did it give?
Answer: inactive

Question: Which cytotoxicity call does the source give for `Cc1ccc(S(=O)(=O)Nc2ccc3c(c2)C(=O)N([C@H](C)CO)C[C@H](C)[C@H](CN(C)S(=O)(=O)c2ccc(C)cc2)OCCCC[C@@H](C)O3)cc1` here?
Answer: inactive

Question: Which cytotoxicity call does the source give for `C[C@H]1CN([C@@H](C)CO)C(=O)c2cc(NS(=O)(=O)c3ccccc3)ccc2O[C@@H]1CN(C)S(C)(=O)=O` here?
Answer: active

Question: How did the cytotoxicity call turn out when `C[C@@H]1CCCCO[C@@H](CN(C)Cc2ccc(Cl)c(Cl)c2)[C@H](C)CN([C@H](C)CO)C(=O)c2cc(NC(=O)Nc3ccc(F)cc3)ccc2O1` was run?
Answer: inactive

Question: With `CCS(=O)(=O)N1C[C@]2(CN(C2)C(=O)CN2CCOCC2)c2c(n(c3cc(ccc23)OC)C)[C@H]1CO` as the molecule, how does the cytotoxicity call read?
Answer: inactive

Question: Which cytotoxicity call does the source give for `CC(C)Sc1n[nH]c(=O)[nH]c1=O` here?
Answer: inactive

Question: For `CC(=O)N1[C@H](CNC(=O)CN2CCOCC2)[C@@H](c2ccccc2)[C@@H]1CO`, which cytotoxicity call is on record?
Answer: inactive

Question: How did the cytotoxicity call turn out when `CN(C)S(=O)(=O)N1C[C@H]2C[C@H](C(=O)Nc3cccnc3)[C@@H](C1)O2` was run?
Answer: inactive

Question: For `Cc1cc(C(=O)Nc2cccc3c2O[C@H](CN(C)C(=O)NC(C)C)[C@H](C)CN([C@H](C)CO)C3=O)n(C)n1`, which cytotoxicity call is on record?
Answer: inactive

Question: For `CCS(=O)(=O)N1C[C@]2(C1)CN([C@H](CO)c1[nH]c3cc(ccc3c12)OC)S(=O)(=O)c1ccc(cc1)C`, which cytotoxicity call is on record?
Answer: inactive

Question: For `C[C@@H]1CN([C@H](C)CO)C(=O)Cc2cc(NC(=O)Nc3ccccc3)ccc2O[C@@H]1CN(C)Cc1ccc(C(F)(F)F)cc1`, which cytotoxicity call is on record?
Answer: active

Question: `C=CC[C@H](Nc1ccccc1C)c1ccc(Cl)cc1` was tested. Which cytotoxicity call did it give?
Answer: inactive

Question: For `CCCN(C)C[C@H]1OCCCC[C@@H](C)Oc2ccc(NS(=O)(=O)c3cn(C)cn3)cc2C(=O)N([C@@H](C)CO)C[C@@H]1C`, which cytotoxicity call is on record?
Answer: inactive

Question: For `O=c1nc[nH]c2c1ncn2[C@@H]1O[C@H](CO)[C@@H](O)[C@H]1O`, which cytotoxicity call is on record?
Answer: inactive

Question: Which cytotoxicity call does the source give for `C[C@@H]1CCCCO[C@H](CN(C)Cc2ccc(C(F)(F)F)cc2)[C@H](C)CN([C@H](C)CO)C(=O)c2cc(NC(=O)c3ccccc3)ccc2O1` here?
Answer: inactive

Question: For `O=C(C[C@H]1C=C[C@H](NC(=O)Cc2ccccn2)[C@@H](CO)O1)NCCc1ccncc1`, which cytotoxicity call is on record?
Answer: inactive

Question: How did the cytotoxicity call turn out when `CN1CCN(C2=Nc3cc(Cl)ccc3Nc3ccccc32)CC1` was run?
Answer: inactive

Question: With `Cc1noc(C)c1NC(=O)Nc1ccc2c(c1)C(=O)N([C@@H](C)CO)C[C@H](C)[C@@H](CN(C)Cc1ccc(Cl)c(Cl)c1)O2` as the molecule, how does the cytotoxicity call read?
Answer: inactive

Question: Which cytotoxicity call does the source give for `Cc1noc(C)c1NC(=O)Nc1ccc2c(c1)C(=O)N([C@@H](C)CO)C[C@@H](C)[C@@H](CN(C)C(=O)Nc1cccc3ccccc13)O2` here?
Answer: inactive

Question: With `CCCC#Cc1cnc2c(c1)C(=O)N([C@@H](C)CO)C[C@H](C)[C@@H](CN(C)S(=O)(=O)c1cccc(OC)c1)O2` as the molecule, how does the cytotoxicity call read?
Answer: inactive

Question: Which cytotoxicity call does the source give for `Cc1noc(C)c1S(=O)(=O)Nc1ccc2c(c1)CC(=O)N([C@H](C)CO)C[C@@H](C)[C@H](CN(C)S(=O)(=O)c1ccc(Cl)cc1)O2` here?
Answer: inactive

Question: `C=C1CCC=C(C)CCC2C1CC2(C)C.O` (single isomer, unassigned; (-)) [(-)E-CARYOPHYLLENE hydrate ] was tested. Which cytotoxicity call did it give?
Answer: inactive

Question: `COc1ccc(NC(=O)Nc2ccc3c(c2)CC(=O)N([C@@H](C)CO)C[C@H](C)[C@H](CN(C)Cc2ccc(Cl)c(Cl)c2)O3)cc1` was tested. Which cytotoxicity call did it give?
Answer: active

Question: `COc1cccc(NC(=O)N(C)C[C@H]2Oc3cc(C#CC4(O)CCCC4)ccc3S(=O)(=O)N([C@H](C)CO)C[C@@H]2C)c1` was tested. Which cytotoxicity call did it give?
Answer: inactive

Question: `O=C(/C=N/O)Nc1ccccc1C(=O)O` was tested. Which cytotoxicity call did it give?
Answer: inactive

Question: With `CC(=O)N(C)C1(c2ccccc2)CCN(CCC[C@]2(c3ccc(Cl)c(Cl)c3)CCCN(C(=O)c3ccccc3)C2)CC1` as the molecule, how does the cytotoxicity call read?
Answer: active

Question: For `C[C@H]1CN([C@@H](C)CO)C(=O)c2cc(C#Cc3ccccc3)cnc2O[C@@H]1CN(C)C(=O)CCN1CCCCC1`, which cytotoxicity call is on record?
Answer: active

Question: For `C[C@H]1CN([C@@H](C)CO)C(=O)Cc2cc(NC(=O)Nc3cccc4ccccc34)ccc2O[C@@H]1CN(C)C(=O)NC1CCCCC1`, which cytotoxicity call is on record?
Answer: inactive

Question: How did the cytotoxicity call turn out when `C[C@H](CO)N1C[C@H](C)[C@@H](CN(C)Cc2ccc(Oc3ccccc3)cc2)Oc2ccc(NC(=O)CCCN(C)C)cc2CC1=O` was run?
Answer: inactive

Question: `Cc1[nH]c2ccccc2c1C(=O)CSc1ccc(Cl)cc1` was tested. Which cytotoxicity call did it give?
Answer: inactive

Question: Which cytotoxicity call does the source give for `C[C@H](CO)N1C[C@H](C)[C@@H](CN(C)Cc2ccc3c(c2)OCO3)OCCCC[C@H](C)Oc2ccc(NC(=O)CCC(F)(F)F)cc2C1=O` here?
Answer: inactive

Question: Which cytotoxicity call does the source give for `C[C@@H]1CN([C@@H](C)CO)C(=O)c2c(c3ccccc3n2C)-c2ccccc2CO[C@H]1CN(C)Cc1ccc2c(c1)OCCN2C` here?
Answer: active

Question: `COc1ccc(CN(C)C[C@@H]2OCCCC[C@@H](C)Oc3ccc(NC(=O)CCC(F)(F)F)cc3C(=O)N([C@@H](C)CO)C[C@@H]2C)cc1` was tested. Which cytotoxicity call did it give?
Answer: inactive

Question: How did the cytotoxicity call turn out when `C[C@H](CO)N1C[C@H](C)[C@H](CN(C)Cc2ccncc2)OCCCC[C@H](C)Oc2ccc(NC(=O)Nc3ccccc3)cc2C1=O` was run?
Answer: inactive

Question: With `C[C@H](CO)N1C[C@H](C)[C@H](CN(C)C(=O)Nc2ccc3c(c2)OCO3)OCCCC[C@H](C)Oc2ccc(NC(=O)Nc3cccc4ccccc34)cc2C1=O` as the molecule, how does the cytotoxicity call read?
Answer: inactive

Question: `C[C@@H]1CN([C@@H](C)CO)C(=O)c2cccc(NS(=O)(=O)c3ccc(F)cc3)c2O[C@@H]1CN(C)C(=O)Nc1ccc(C(F)(F)F)cc1` was tested. Which cytotoxicity call did it give?
Answer: active

Question: With `Cc1[nH]c(/C=C2\C(=O)Nc3ccc(S(=O)(=O)Cc4c(Cl)cccc4Cl)cc32)c(C)c1C(=O)N1CCC[C@@H]1CN1CCCC1` as the molecule, how does the cytotoxicity call read?
Answer: active

Question: For `C[C@H]1CN([C@@H](C)CO)C(=O)c2cccc(NC(=O)c3nc4ccccc4s3)c2O[C@H]1CN(C)S(=O)(=O)c1cn(C)cn1`, which cytotoxicity call is on record?
Answer: inactive

Question: How did the cytotoxicity call turn out when `COc1cccc(S(=O)(=O)Nc2ccc3c(c2)[C@@H]2C[C@H](CC(=O)NCCc4ccccc4)O[C@@H](CO)[C@@H]2O3)c1` was run?
Answer: inactive

Question: Which cytotoxicity call does the source give for `C[C@H](CO)N1C[C@H](C)[C@H](CN(C)Cc2ccc(C(=O)Nc3ccccc3N)cc2)Oc2c(NC(=O)Nc3cccc4ccccc34)cccc2C1=O` here?
Answer: active

Question: With `CN1CCN(C(=O)C[C@H]2CC[C@@H]3[C@H](COC[C@@H](O)CN3Cc3ccc(Oc4ccccc4)cc3)O2)CC1` as the molecule, how does the cytotoxicity call read?
Answer: active

Question: With `C[C@@H]1CN([C@H](C)CO)C(=O)c2cc(NC(=O)C3CCCCC3)ccc2O[C@@H](C)CCCCO[C@@H]1CN(C)C(=O)c1ccncc1` as the molecule, how does the cytotoxicity call read?
Answer: inactive

Question: `Cc1cn2c3c(=O)n(C)c(=O)n(C)c3nc2n1CCN1CCOCC1` was tested. Which cytotoxicity call did it give?
Answer: inactive

Question: `C[C@@H]1CN([C@H](C)CO)C(=O)c2cc(NS(=O)(=O)c3ccc(Cl)cc3)ccc2O[C@@H](C)CCCCO[C@H]1CN(C)S(=O)(=O)c1cccs1` was tested. Which cytotoxicity call did it give?
Answer: inactive

Question: Which cytotoxicity call does the source give for `Cc1ccc(S(=O)(=O)Nc2ccc3c(c2)C(=O)N([C@@H](C)CO)C[C@@H](C)[C@@H](CN(C)C(=O)CCC(F)(F)F)OCCCC[C@@H](C)O3)cc1` here?
Answer: inactive

Question: How did the cytotoxicity call turn out when `C[C@H]1CN([C@@H](C)CO)C(=O)c2cc(NS(=O)(=O)c3ccc(Cl)cc3)ccc2O[C@@H]1CN(C)Cc1ccc(Oc2ccccc2)cc1` was run?
Answer: active

Question: Which cytotoxicity call does the source give for `C[C@H]1CCCCO[C@H](CN(C)Cc2ccccc2)[C@@H](C)CN([C@@H](C)CO)C(=O)c2cc(NS(=O)(=O)c3ccc(Cl)cc3)ccc2O1` here?
Answer: inactive

Question: With `O=C(C[C@@H]1C[C@H]2c3cc(NC(=O)Cc4ccncc4)ccc3O[C@H]2[C@@H](CO)O1)NCc1cccc(F)c1` as the molecule, how does the cytotoxicity call read?
Answer: inactive

Question: For `C[C@@H]1CN([C@@H](C)CO)C(=O)c2cccc(NC(=O)Nc3ccc(C(F)(F)F)cc3)c2O[C@@H]1CN(C)C(=O)Nc1ccc(C(F)(F)F)cc1`, which cytotoxicity call is on record?
Answer: active

Question: `COc1ccc(NC(=O)N(C)C[C@H]2OCCCC[C@H](C)Oc3ccc(NC(=O)Nc4c(C)noc4C)cc3C(=O)N([C@H](C)CO)C[C@@H]2C)cc1` was tested. Which cytotoxicity call did it give?
Answer: inactive

Question: With `C[C@H](CO)N1C[C@H](C)[C@H](CN(C)C(=O)Nc2ccccc2)OCCCC[C@H](C)Oc2ccc(NC(=O)CCC(F)(F)F)cc2C1=O` as the molecule, how does the cytotoxicity call read?
Answer: inactive

Question: How did the cytotoxicity call turn out when `Cc1ccc(S(=O)(=O)N(C)C[C@@H]2Oc3ccc(NC(=O)CCCN(C)C)cc3C(=O)N([C@@H](C)CO)C[C@H]2C)cc1` was run?
Answer: inactive

Question: Which cytotoxicity call does the source give for `C[C@@H]1CN([C@H](C)CO)C(=O)c2cc(NC(=O)CCCN(C)C)ccc2O[C@@H]1CN(C)C(=O)Nc1ccc2c(c1)OCO2` here?
Answer: inactive

Question: Which cytotoxicity call does the source give for `OCC1OC(OC2C(O)C(CO)OC2(CO)OC2OC(CO)C(O)C(O)C2O)C(O)C(O)C1O` (stereo not given) here?
Answer: inactive

Question: How did the cytotoxicity call turn out when `C[C@H]1CCCCO[C@H](CN(C)CC2CCCCC2)[C@@H](C)CN([C@@H](C)CO)C(=O)c2cc(NC(=O)c3ccccc3)ccc2O1` was run?
Answer: inactive

Question: With `C=CC(C)(O)CCC1C(C)(O)CCC2C(C)(C)CCCC21C` (stereo not given) as the molecule, how does the cytotoxicity call read?
Answer: inactive

Question: With `CO[C@@H]1CN(C)C(=O)c2ccc(NC(=O)C3CCOCC3)cc2OC[C@H](C)N(Cc2cccnc2)C[C@@H]1C` as the molecule, how does the cytotoxicity call read?
Answer: inactive

Question: `COCC#Cc1cnc2c(c1)C(=O)N([C@@H](C)CO)C[C@H](C)[C@H](CN(C)S(=O)(=O)c1cn(C)cn1)O2` was tested. Which cytotoxicity call did it give?
Answer: inactive

Question: How did the cytotoxicity call turn out when `COc1ccc(S(=O)(=O)Nc2ccc3c(c2)C(=O)N([C@@H](C)CO)C[C@@H](C)[C@@H](CN(C)Cc2ccc(C(F)(F)F)cc2)OCCCC[C@H](C)O3)cc1` was run?
Answer: inactive

Question: How did the cytotoxicity call turn out when `C[C@@H]1CN([C@H](C)CO)C(=O)c2cc(NC(=O)CCCN(C)C)ccc2O[C@@H]1CN(C)Cc1ccc(Oc2ccccc2)cc1` was run?
Answer: active

Question: With `C[C@@H]1C[C@H]1C(=O)O` as the molecule, how does the cytotoxicity call read?
Answer: inactive

Question: With `C[C@H](CO)N1C[C@H](C)[C@@H](CN(C)S(=O)(=O)c2cccs2)Oc2c(NC(=O)C3CCOCC3)cccc2C1=O` as the molecule, how does the cytotoxicity call read?
Answer: inactive

Question: With `Cc1cccc(N[C@H]2CS(=O)(=O)C[C@@H]2O)c1` as the molecule, how does the cytotoxicity call read?
Answer: inactive

Question: Which cytotoxicity call does the source give for `CC(C)(C)c1ccc(C(=O)Nc2cccc(C(F)(F)F)c2)cc1` here?
Answer: inactive

Question: How did the cytotoxicity call turn out when `C[C@@H]1CCCCO[C@@H](CN(C)C(=O)C2CCCCC2)[C@@H](C)CN([C@H](C)CO)C(=O)c2cc(NC(=O)Nc3ccc(F)cc3)ccc2O1` was run?
Answer: inactive
